High-throughput results (PubChem BioAssay)
CYP2C9 act = increases human cytochrome P450 2C9 activity; activation factor at 5 µM; recombinant CYP2C9, luciferin-H conversion, luminescence; active compounds read high; factor 1 = untreated enzyme, 0 = blocked; P11712; actives 1.4% (n = 96,000); AID 1024;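 active = activation factor of 2 or more for CYP2C9 at a 5 µM dose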
CYP2C9 inh = inhibitors of human CYP2C9; P11712; CYP2C9 Supersomes, luciferin-H conversion, luminescence; inhibition, % at 5 µM; actives 20% (n = 96,000); AID 777;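 active = blocking of liver enzyme CYP2C9 beyond about 50% at 5 µM, limit read from the data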
PostGolgi yeast = growth inhibition of a yeast mutant, post-Golgi transport screen; actives 0.9% (n = 98,000); post-Golgi transport phenotypic cell assay; inhibition, % at 10 µM;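 also: yeast cells grown in 1536-well plates; yeast grown about 18 h at 30C before absorbance read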
CYP2C19 inhib = blocks human cytochrome P450 2C19 | P33261 | CYP2C19 Supersomes, luciferin-H EGE luminescence, 30 min | inhibition, % at 5 µM | actives 21% (n = 96,000) | AID 778;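 active = CYP2C19 inhibition above a set limit at 5 µM in the primary screen, cut at about 50% in these data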
Target sequence (P33261 whole entry, looked up): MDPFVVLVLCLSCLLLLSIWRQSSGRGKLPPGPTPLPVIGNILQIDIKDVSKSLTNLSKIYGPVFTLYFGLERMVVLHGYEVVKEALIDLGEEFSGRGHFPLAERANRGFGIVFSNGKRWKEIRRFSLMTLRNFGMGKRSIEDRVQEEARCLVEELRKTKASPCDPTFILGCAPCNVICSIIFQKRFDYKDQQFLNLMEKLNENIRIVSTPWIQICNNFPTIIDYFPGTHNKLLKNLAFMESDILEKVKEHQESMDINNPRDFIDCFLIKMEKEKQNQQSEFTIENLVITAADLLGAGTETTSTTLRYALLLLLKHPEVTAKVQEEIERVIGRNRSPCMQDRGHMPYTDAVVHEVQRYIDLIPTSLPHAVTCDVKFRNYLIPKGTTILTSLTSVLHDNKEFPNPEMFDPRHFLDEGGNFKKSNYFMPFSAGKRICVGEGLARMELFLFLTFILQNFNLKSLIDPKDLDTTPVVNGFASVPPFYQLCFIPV
PostGolgi ctrl = yeast control strain growth, post-Golgi counter-screen | efflux-deficient yeast background strain, growth absorbance A615, 16 h | inhibition, % at 10 µM | actives 5% (n = 98,000)
CYP2C19 activ = increases human CYP2C19 enzyme activity; P33261; recombinant CYP2C19, luciferin-H EGE luminescence; active compounds read high; 0 = fully inhibited enzyme, 1 = untreated enzyme; activation factor at 5 µM; 96,000 tested, under 10 active;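 active = activation factor of at least 2 at 5 µM in the primary screen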
Hits are given with their value; . = inactive; / = no result given. Shown are actives, neighbours in structure and some others; about 32% of the full set was active somewhere. Rule as the data show it, unless noted: active = inhibition above about 30%; inactive = the rest.

SMILES | CYP2C9 act | CYP2C9 inh | PostGolgi yeast | CYP2C19 inhib | PostGolgi ctrl | CYP2C19 activ
Cc1ccc2nsnc2c1S(=O)(=O)N(Cc1cc2cccc(C)c2[nH]c1=O)CC1CCCO1 (stereo not given) | . | 78.0 | . | . | . | .
CCc1ccccc1-n1c(-c2ccncc2)n[nH]c1=S | . | 68 | . | 68 | . | .
COc1ccc(C(=O)/C=C/Nc2cccc(C)n2)cc1OC | . | . | . | . | . | .
COc1ccc(-n2c(SC(CN3CCCCC3)CN3CCCC3=O)nc3ccccc3c2=O)cc1 (stereo not given) | . | 65 | . | 61 | 31 | .
Cc1cc(C(=O)Nc2nc3c(C)cccc3s2)c(C)o1 | . | . | . | . | . | .
O=C(Nc1ccccc1)N1CCCC2CCCCC21 (stereo not given) | . | . | 30 | . | . | .
CCc1c(C(C)S(=O)(=O)c2ccc(C)cc2)[nH]c(=O)n1-c1ccc(C)cc1 (stereo not given) | . | . | . | 59 | . | .
CCn1c(C(O)c2ccc3c(c2)OCO3)nc2ccccc21 (stereo not given) | . | . | . | 97.9 | . | .
c1ccc(CSc2ncn(-c3ccccc3)n2)cc1 | . | 79.3 | . | 85.3 | . | .
COc1ccc(NC(=O)C(CCS(C)(=O)=O)N2C(=O)c3ccccc3C2=O)cc1 (stereo not given) | . | . | . | . | . | .
O=C(NNC(=S)NC(=O)c1cccnc1)c1ccc(Cl)cc1 | . | 63.2 | . | . | . | .
CCOc1cc(C)c(Cl)cc1S(=O)(=O)NCc1ccc2c(c1)OCO2 | . | . | . | 99 | . | .
CC(C)(C)c1ccc(C(=O)N2CCC(C(=O)NCC3CCCO3)CC2)cc1 (stereo not given) | . | . | . | . | . | .
O=C1C(N2CCOCC2)=C(n2nnc3ccccc32)C(=O)c2ccccc21 | . | 90 | . | 100 | . | .
CCOC(=O)COc1ccc(S(=O)(=O)NCc2ccco2)cc1 | . | . | . | 73.4 | . | .
CC(/C=N\Nc1nnc2c(n1)[nH]c1c(C)cccc12)=C\c1ccco1 | . | . | . | . | . | .
COC(=O)c1ccccc1NC(=O)c1cccc(NC(=O)c2ccc(Br)o2)c1C | . | . | . | . | . | .
CCOc1cc(-c2ccc(N)c(OCC)c2)ccc1N | . | 91 | . | 98 | . | .
CC1Cc2ccccc2N1C(=O)CN1CCC(n2nnc3cc(C(F)(F)F)ccc32)CC1 (stereo not given) | . | . | . | 50 | . | .
N#C/C(=C\c1ccccc1)C(=O)NC(=O)Oc1ccccc1 | . | 82 | . | . | . | .
Nc1ccnc(C(F)(F)F)c1C(=O)c1ccccc1 | . | . | . | . | . | .
Cc1c(NCc2nc3ccccc3[nH]2)c(=O)n(-c2ccccc2)n1C | . | . | . | . | . | .
Cc1noc(C)c1C(=O)NCc1ccco1 | . | . | . | . | . | .
O=C(COCCOCC(=O)N(c1ccccn1)C1CCCCC1)N(c1ccccn1)C1CCCCC1 | / | / | . | / | . | /
CCCCN(CC)CCCNC(=O)c1cc2cc3ccc(OC)cc3nc2o1 | . | . | . | . | 46 | .
SMILES | CYP2C9 act | CYP2C9 inh | PostGolgi yeast | CYP2C19 inhib | PostGolgi ctrl | CYP2C19 activ
O=c1ccccn1Cc1c(Cl)cccc1Cl | . | . | . | . | . | .
Cc1ccc(-c2nc(CCN3C(=O)c4ccccc4C3=O)cs2)cc1 | . | . | . | 52 | . | .
O=C(NCc1ccco1)c1ccc2c(c1)N(Cc1ccccc1)C(=O)CS2 | . | 78 | . | . | . | .
Cc1cc(C)cc(NC(=O)C2CCCN(S(=O)(=O)c3cnc[nH]3)C2)c1 (stereo not given) | . | 93 | . | 81 | . | .
O=C(c1ccc2c(c1)OCO2)N(Cc1ccco1)C1(C(=O)NC2CCCCC2)CCCCC1 | . | . | . | 59 | . | .
O=C(CSc1nc2ccccc2o1)Nc1nc2ccccc2s1 | . | . | . | . | . | .
CC(=O)Nc1ccc(SCC(=O)N(CCC#N)c2cc(C)cc(C)c2)cc1 | . | 70 | . | 82 | . | .
Cc1ccc(N(Cc2ccc(C(=O)NC3CCCCC3)cc2)S(C)(=O)=O)cc1C | . | . | . | . | . | .
CCOC(=O)c1c(C)nc2c(c1-c1cc(OC)c(OC)c(OC)c1)C(=O)c1ccccc1-2 | . | . | . | . | . | .
Cc1csc(N(C)C(=O)CSc2nnc(COc3cccc4ccccc34)o2)n1 | . | . | . | . | . | .
Cc1ccc2c(c1)NC(=O)C(CC(=O)NC1CCCCC1C)O2 (stereo not given) | . | . | . | . | . | .
Cc1csc2nc(CNC(=O)C3CC=CCC3C(=O)O)cn12 (stereo not given) | . | . | . | . | . | .
CCOC(=O)c1c(C)[nH]c(C(=O)COC(=O)CN2C(=O)C3CCCCC3C2=O)c1C (stereo not given) | . | . | . | . | . | .
COCc1c(C(=O)N2CCN(c3ccc(C(F)(F)F)cn3)CC2)oc2ccccc12 | . | . | . | 80 | . | .
O=C(COc1cnc2ccccc2n1)NCCC1=CCCCC1 | . | . | . | 55 | . | .
Cc1ccc(NS(=O)(=O)c2ccc(NC(=O)c3cccs3)cc2)cc1 | . | 51.4 | . | . | . | .
COc1ccccc1C(=O)Nc1ccccc1N1CCOCC1 | . | . | . | . | . | .
CCOc1ccc2nc(NC(=O)c3ccoc3C)sc2c1 | . | 85 | . | 100 | . | .
O=P(O)(CCc1ccccc1)C(O)c1ccccc1 (stereo not given) | . | . | . | . | . | .
Clc1ccc2c(NNc3ccccc3Cl)ccnc2c1 | . | 59.6 | . | . | . | .
COC(=O)c1[nH]c2cc(OC)ccc2c1N | . | . | . | . | . | .
Cn1ccnc1SCC(=O)NC1CCCCC1 | . | . | . | 92 | . | .
C=CCn1c(SCn2nnc3ccccc3c2=O)nnc1-c1ccc(Br)cc1 | . | 75 | . | 76 | . | .
O=C(NCc1ccc(F)cc1)c1cnn2ccccc12 | . | . | . | 60 | . | .
CCOC(=O)c1c(-c2cccs2)csc1NC(=O)CN1CC(C)OC(C)C1 (stereo not given) | . | 69.0 | . | . | 43.5 | .
SMILES | CYP2C9 act | CYP2C9 inh | PostGolgi yeast | CYP2C19 inhib | PostGolgi ctrl | CYP2C19 activ
O=C(c1ccc(S(=O)(=O)N2CCCCCC2)cc1)N1CCC(CN2C(=O)c3cccc4cccc(c34)C2=O)CC1 | / | / | . | / | . | /
O=S1(=O)C[C@@H](N2CCOCC2)[C@H](N2CCOCC2)C1 | / | / | . | / | . | /
O=C(COC(=O)c1ccc(O)cc1)Nc1ccc(N2CCCCC2)cc1 | . | 74 | . | 64 | . | .
CCCCNC(=O)c1onc(CSc2cc(C)ccc2C)c1C(=O)O | . | 78 | . | . | . | .
CCOC(=O)CC(=O)CSc1nnc(Cn2c(=O)sc3ccccc32)n1C | . | . | . | . | . | .
COc1ccc(Cl)cc1Nc1nc(N)nc(C(F)(F)F)n1 | . | . | . | . | . | .
